Source: PubChem BioAssay
An excerpt weighted towards active compounds, which were near 3.7% of everything screened.
PfHsp90 yeast 2: inhibits growth of yeast expressing Plasmodium falciparum Hsp90; 310,000 compounds, 0.32% hits; S. cerevisiae expressing PfHsp90, BacTiter-Glo ATP, 48 h; yeast lacking PDR1 and PDR3 efflux regulators; AID 504621; inhibition, % at 9.4 µM;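 active = every replicate shows inhibition above about 80%, whatever the replicate mean, limit read from the data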;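 also: 0% = DMSO neutral controls and 100% = 20 µM radicicol positive controls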
tim10-1 inh: growth inhibitors of tim10-1 mutant yeast; S. cerevisiae tim10-1 ts strain growth, BacTiter-Glo, 24 h; AID 463190; 330,000 compounds, 2.2% hits; inhibition, % at 20 µM;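 active = inhibition of at least 40%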;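 also: mutant grown at 25 °C; 0% = DMSO wells with yeast and 100% = wells holding no yeast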
TIM10 inh: growth inhibitors of TIM10 yeast strain; S. cerevisiae TIM10 strain growth, BacTiter-Glo luminescence, 24 h; inhibition, % at 10 µM; 330,000 compounds, 1.4% hits;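 active = inhibition of 40% or more at the single tested concentration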;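 also: wild-type TIM10 isogenic control strain grown at permissive 25 °C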
NLRP3 yeast inh: blocks the NALP3 inflammasome reconstituted in yeast; 330,000 compounds, 0.39% hits; Yeast reconstituted NLRP3/ASC/caspase-1, beta-gal luminescence, 24 h; AID 2825; inhibition, % at 10 µM;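 active = inhibition of 50% or more; inactive = inhibition below 50%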;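 also: plate controls were induced DMSO wells for no effect and uninduced yeast grown without galactose for full effect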
tim23-1 inh: inhibits growth of tim23-1 mutant yeast; S. cerevisiae tim23-1 growth, BacTiter-Glo luminescence, 24 h; 330,000 compounds, 1.3% hits; inhibition, % at 20 µM;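 active = growth inhibition of the mutant yeast at or above 50%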;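 also: temperature-sensitive mutant grown at 25 °C; plate controls were DMSO-treated mutant yeast for no effect and medium wells lacking yeast for full effect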
tim10-1 conf: tim10-1 yeast growth inhibition, confirmed; 7,400 compounds, 56% hits; inhibition, % at 20 µM; S. cerevisiae tim10-1 ts strain growth, BacTiter-Glo, 24 h; shares compounds with tim10-1 inh; AID 463213;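 active = inhibition of yeast growth at or above a set limit in either of two repeat tests at 20 µM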;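 also: tim10-1 mutant grown at permissive 25 °C to find synthetic lethal compounds; 0% = DMSO yeast wells and 100% = medium wells without yeast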
tim10 confirm: confirmation of TIM10 yeast growth inhibitors. shares compounds with TIM10 inh. S. cerevisiae tim10 strain growth, BacTiter-Glo luminescence, 24 h. inhibition, % at 10 µM. 4,600 compounds, 63% hits;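 active = inhibition of yeast growth at or above a set limit in either of two replicates at 10 µM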;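 also: this counterscreen used the strain with wild-type TIM10; 0% = yeast with DMSO and 100% = medium wells lacking yeast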
* marks the source's active call; other numbers are inactive results; / = no result given.

SMILES	PfHsp90 yeast 2	tim10-1 inh	TIM10 inh	NLRP3 yeast inh	tim23-1 inh	tim10-1 conf	tim10 confirm
CCCCCCC(C)NC(=S)Nc1cc(S(=O)(=O)N(C)C)ccc1C (stereo unspecified)	/	41*	11	1	4	16	/
O=C(NCc1ccco1)c1csc(Nc2ccccc2Cl)n1	/	52*	42*	4	39	43*	30*
O=C(Nn1cnnc1)c1ccc(Cl)cc1	8	5	-1	-8	5	/	/
COc1cccc(N2CCN(C3CC(=O)N(c4ccc(F)c(Cl)c4)C3=O)CC2)c1 (stereo unspecified)	-5	41*	28	19	47	26	/
O=c1cc(-c2c(F)c(F)c(F)c(F)c2F)oc2c(F)c(F)c(F)c(F)c12	/	42*	54*	20	31	46*	41*
O=C(Nc1ncnc2sc3c(c12)CCCCC3)c1ccccc1	/	30	29	6	42	/	/
CC(C)Oc1ccc(CNC(=S)N/N=C/c2cccnc2)cc1	-21	22	13	19	1	/	/
Cc1onc(-c2ccccc2)c1C(=O)O/N=C(\N)c1ccc([N+](=O)[O-])o1	-2	50*	51*	24	34	29	48*
CC(NC(=O)/C(C#N)=C/c1ccc([N+](=O)[O-])o1)c1ccccc1 (stereo unspecified)	-6	50*	62*	24	-71	23	93*
c1ccc2c(c1)nc(N1CCOCC1)c1c3ccccc3[nH]c21	-10	40*	49*	25	44	21	61*
Cc1ccccc1/C(N)=N/OC(=O)N1c2ccccc2Sc2ccccc21	-6	72*	74*	43	30	69*	81*
COc1ccc(/C=N\NC(=O)c2ccccc2OC)cc1COc1ccccc1C	9	12	8	15	16	/	/
COc1ccc(/C=C/C(=O)Nc2cc(S(=O)(=O)N3CCOCC3)ccc2C)cc1OC	-3	-4	-1	5	5	/	/
CN1CCN(c2ccccc2NC(=S)NC(=O)c2cc3ccccc3o2)CC1	-9	40*	98*	20	23	3	-3
COc1ccc(C2CC(=O)Oc3ccc(OC)cc32)cc1 (stereo unspecified)	-17	13	-2	/	40	/	/
CN(C)S(=O)(=O)Oc1cccc(C(=O)Nc2ccc(Cl)c(Cl)c2)c1	4	57*	49*	-3	16	44*	65*
CN1CC(=O)N(CC(=O)Nc2ccc3c(c2)CCC3)C1=O	-5	0	10	4	12	/	/
CCOC(=O)C1=CN(Cc2ccco2)S(=O)(=O)N(CC)C1c1ccccc1 (stereo unspecified)	1	28	-2	/	47	/	/
O=C(/C=C/c1ccccc1[N+](=O)[O-])c1ccc(F)cc1	3	47*	43*	0	45	44*	26
C/C(=N\Nc1nc(-c2ccccc2)cs1)c1cccs1	-3	28	18	9	22	/	/
COC(=O)c1c(NC(=O)c2nn(C)cc2Cl)sc2c1CCCC2	/	50*	32	14	44	14	/
O=C(N/N=C/c1ccc2c(c1)OCO2)c1ccc2c(c1)OCO2	-3	-9	-1	12	1	/	/
NC(=O)CN(c1ccc([N+](=O)[O-])cc1)S(=O)(=O)c1ccccc1	-3	0	2	6	-7	/	/
O=C(Nc1cccc(S(=O)(=O)N2CCCCC2)c1)C1COc2ccccc2O1 (stereo unspecified)	4	16	18	11	30	/	/
Cc1ccc(C(CC(=O)N2CCCC2)c2ccccc2)c(O)c1C (stereo unspecified)	8	41*	72*	21	32	14	33*
O=C(/C=C/c1cccc(F)c1)N1CCN(c2ncccn2)CC1	-14	10	2	22	0	/	/
FC(F)(F)c1cccc(NC(=S)Nc2ccc(Cl)cc2Cl)c1	7	70*	62*	-3	46	47*	51*
CC(C)C(=O)Nc1ccc2c(c1)nc1n2CCSC1	8	9	4	-4	9	/	/
CCOc1cc(CNCc2ccncc2)cc(Br)c1OCc1ccc(F)cc1	28	16	28	43	-3	/	/
